Source: PubChem BioAssay (National Center for Advancing Translational Sciences (NCATS))
Only some compounds are listed: those with a hit (about 0.85% of all), similar ones and a draw of the others.
B2AR arrestin = agonists driving beta-arrestin recruitment to human beta2-adrenergic receptor; 0.02% of 330,000 active; Potency, µM (series often up to 46.1 µM), for the others: at the top dose activation, usual class: activators; beta-arrestin recruitment to beta2AR, cell-based reporter;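 further: potency means the concentration at half of the fitted maximal effect; 0% = DMSO controls and full agonism = EC100 isoproterenol or metaproterenol; nearly all actives have a fitted effect of over 65% in size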
Target sequence (P07550 whole entry, looked up): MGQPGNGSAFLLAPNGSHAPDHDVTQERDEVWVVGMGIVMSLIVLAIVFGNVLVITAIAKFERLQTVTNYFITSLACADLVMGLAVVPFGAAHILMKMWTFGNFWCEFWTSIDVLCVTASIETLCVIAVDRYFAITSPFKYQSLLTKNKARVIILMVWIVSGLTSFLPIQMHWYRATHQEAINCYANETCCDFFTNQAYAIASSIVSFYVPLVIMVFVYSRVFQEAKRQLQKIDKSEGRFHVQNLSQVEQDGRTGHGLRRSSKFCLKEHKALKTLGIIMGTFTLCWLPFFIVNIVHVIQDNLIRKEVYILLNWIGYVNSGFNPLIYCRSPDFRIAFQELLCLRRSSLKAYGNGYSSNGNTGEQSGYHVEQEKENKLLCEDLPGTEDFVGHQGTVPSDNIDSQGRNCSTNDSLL
aGlu spleen mod = inhibitors or activators of human alpha-glucosidase in spleen homogenate; AID 2112; human spleen homogenate, 4-MU-alpha-glucoside fluorescence; P10253; 0.006% of 240,000 active; Potency, µM (top dose mostly 79.9 µM), for the others: at the highest dose activity change, negative = inhibition, most hits filed as inhibitors;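 further: potency means the concentration at half of the fitted maximal effect; 0% = enzyme with vehicle and -100% = no enzyme basal signal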
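Compounds were titrated against alpha-glucosidase in spleen homogenate at pH 5.0, with 1 mM 4-methylumbelliferyl substrate for 40 min at 37 C. Reactions were quenched with pH 10 NaOH/glycine and fluorescence measured.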
Coupling enz = coupling enzyme interference in Giardia aldolase counter-screen; coupling enzyme system counterscreen, AmpLite Red fluorescence; activity change, negative = inhibition, % at 58.2 µM, hits read low; 0.67% of 290,000 active; AID 2472; in the data active means activity change below about -30%
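Fluorescence at 525 nm excitation and 598 nm emission measured inhibition of the coupled detection system without aldolase. Compounds (at 57.5 uM final) were preincubated 10 min at room temperature with coupling enzyme reagent before a 20 min substrate/AmpLite Red step.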
GAA inhib = alpha-glucosidase (human) inhibition. purified human GAA, 4-MU-alpha-glucoside fluorescence. 0.005% of 200,000 active. Potency, µM (top dose mostly 76.9 µM), for the others: at the top dose activity change, negative = inhibition, usual class: inhibitors. AID 1466;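 further: potency means the concentration at half of the fitted maximal effect; plate controls were uninhibited enzyme wells for no effect and no-enzyme background for full effect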
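Activity normalized between no-enzyme (basal) and enzyme-only wells. Conditions: 4 nM human enzyme, 400 uM fluorogenic substrate, citrate/phosphate pH 5.0 with Tween-20, 20 min room temperature, compounds up to 77 uM.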
GAA glycogen = alters human alpha-glucosidase cleavage of glycogen; recombinant GAA, glycogen substrate, Amplex Red glucose oxidase fluorescence; Potency, µM (titrated, usually from 76.4 µM), for inactives: at the highest dose activity change, negative = inhibition, hits mostly inhibitors; 0.38% of 300,000 active;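 further: potency means the concentration at half of the fitted maximal effect; 0% = full enzyme reaction and -100% = no-enzyme basal signal; the screen sought inhibitors and activators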
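Natural-substrate format: glycogen cleavage by 4 nM human enzyme, glucose read by Amplex Red coupling (Ex 573, Em 610 nm). Normalized to enzyme and no-enzyme controls.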
Active calls of the source: *; ? = inconclusive; · = no result shown; ! = a repeat was not active; [ ] = remark or other dose. Unless noted, the call rests on the fitted dose curve; in most records, active means well fitted curve in the direction sought with a large enough effect; inconclusive means small, poorly fitted or top-dose-only effect, or another doubt; inactive means no such curve, though single readings can be large; an effect the other way counts as inactive or inconclusive. Unless noted, on the % scale 0 is the no-effect control and ±100 the full control effect.

SMILES	B2AR arrestin	aGlu spleen mod	Coupling enz	GAA inhib	GAA glycogen
COc1cc(/C=N/NC(=S)NCCN2CCOCC2)ccc1O	-1%	0%	2	9%	25µM*
COC(=O)CCC(=O)OC1(C)C(=O)C=C2C=C(C3CC3)N(c3cccc(C#N)c3)C=C2C1=O (configuration not stated)	0%	1%[17.4 µM]	-32*!	·	-15%
CNC(=S)NNc1nncc2ccccc12	0%	4%	2	14%	10µM*
CCOC(=O)C1=C(c2ccccc2)OC(N)=C(C#N)C1c1cccnc1 (configuration not stated)	0%	·	-2	2%	0%
O=C(c1cc(C(F)(F)F)cc(C(F)(F)F)c1)N1CCC[C@@]2(CCN(c3ccccc3)C2)C1	·	-12%	-8	·	·
O=C(NNc1ccc(C2CCCCC2)cc1)C(O)(c1ccccc1)c1cccs1 (configuration not stated)	0%	-15%	-6	-14%	20µM*
CCn1c(SCC(=O)Nc2sc3c(c2C#N)CCCC3)nnc1-c1ccco1	0%	-5%	-40*	-7%	5%
CNC(=S)N/N=C1\C(=O)c2cccc3cccc1c23	3.5µM*	0%	1	10%	4%
COCCCNc1nc2c([nH]1)c(=O)[nH]c(=O)n2C	0%	-3%	1	-4%	?
O=C(N/N=C/c1ccc(O)cc1)c1cccc(N/N=C/c2ccc(O)cc2)c1	-1%	-3%	-2	-14%	25µM*
CC1CCN(C(=O)CN2c3ccc(Br)cc3-c3ccccc3S2(=O)=O)CC1	·	·	·	·	-2%[76.3 µM]
CCOC(=O)c1cc(-c2ccc(C)cc2)n(CC(=O)Nc2cc(C)ccc2C)c1C	·	·	·	·	9%[76.3 µM]
Cc1cc(=O)oc2c(C)c(OC(C)C(=O)NC(Cc3c[nH]c4ccc(O)cc34)C(=O)O)ccc12 (configuration not stated)	-1%	·	-9	·	?
O=C1C([N+](=O)[O-])=C(O)c2cccc3cccc1c23	-1%	·	-51*	·	-1%
Oc1c(Br)cc(Br)cc1/C=N/Nc1ccc(Cl)nn1	1%	·	5	·	-4%
COc1ccc(C(=O)Cc2nnc(C)s2)c(OC)c1	1%	-5%	-34*	-5%	2%
Oc1ccc(Nc2nc(-c3ccc4ccccc4c3)cs2)cc1	0%	10%	-26	?	5.6µM*
CCCCC[C@H](O)/C=C/C=C/C=C/[C@H](O)C/C=C\CCCC(=O)O	·	6%	-13	·	·
O=S(=O)(Nc1cccc2cccnc12)c1ccccc1	0%	7%	-39*!	·	1%
CO[C@@H]1[C@@H]2OP(=O)(O)OC[C@H]2O[C@H]1n1c(Sc2ccc(Cl)cc2)nc2c(N)ncnc21	·	9%	4	·	·
Oc1ccc(N=Cc2ccc(OCc3ccccc3)cc2)cc1	?	2%	-32*	-24%	?
COC(=O)CCC(=O)OC1(C)C(=O)C2=CN(c3ccc(OC)cc3)C(c3ccc(OC)cc3)=CC2=C(Br)C1=O (configuration not stated)	·	-2%[17.4 µM]	-10	·	·
C=CCN1CC(C(=O)N(CCCN(C)C)C(=O)NCC)CC2c3cccc4[nH]cc(c34)CC21 (configuration not stated)	·	-3%	-1	·	·
COCCCN=C(c1ccco1)n1c(=S)nc(-c2ccco2)n(CCCOC)c1=S	0%	-5%	-33*	-4%	-8%
CCCC[C@@H]1CCCO[C@@](C(=O)NCCN2CCOCC2)(C(F)(F)F)C1	·	-8%	3	·	·
SMILES	B2AR arrestin	aGlu spleen mod	Coupling enz	GAA inhib	GAA glycogen
CCn1c(SCC(=O)N/N=C/C=C/c2ccco2)nnc1-c1ccc(OC)cc1	1%	-6%	-39*	7%	9%
Oc1ccc(N2CCN(Cc3nc4ccccc4[nH]3)CC2)cc1	0%	·	-5	·	8.9µM*
C=CCOC(=O)N[C@H](/C(C(=O)OC)=C(\C)NCc1ccccc1)c1ccc2c(c1)OCO2	·	3%	1	·	·
C#C[C@]1(O)CC[C@@H]2[C@H]3CCC4=Cc5oncc5C[C@]4(C)[C@@H]3CC[C@@]21C	·	5%[29.1 µM]	1	·	·
O=c1cc(-c2ccc(O)cc2)oc2c1ccc1ccccc12	0%	·	·	·	·
Cc1cc(C)cc(Nc2nc3c(S(=O)(=O)c4cccc(Cl)c4)nnn3c3ccsc23)c1	·	·	·	·	40µM*
